Assay results taken from PubChem BioAssay (NCI).
Several values for one entry are separate records, joined by “and”; a condition that tells them apart may be missing. Identical values can stand only once. The panel holds about 79,000 compounds, 15% with a hit somewhere; the sample as a whole holds those more often. Unmarked numbers belong to inactive results. Activity calls are given as the source filed them. Rule as the data show it: active = growth inhibition above about 70%; inactive = the rest.

Key:
[1] = NCI Yeast Anticancer Drug Screen. Data for the rad50 strain (AID 155);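 also: 0% = growth of vehicle-only cultures of the same strain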; conditions: S. cerevisiae rad50 strain growth inhibition, hits give high values
Summary of the method: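 Genetically altered yeast (DNA repair pathway); compound treatment; growth inhibition vs vehicle ctrl.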

[2] = NCI Yeast Anticancer Drug Screen. Data for the mec2-1 strain (AID 157); conditions: S. cerevisiae mec2-1 strain, hits give high values
Summary of the method: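 mec2-1 yeast strain, carrying an alteration in DNA damage repair or cell cycle control, was exposed to compounds; growth inhibition was measured relative to vehicle-treated controls.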

[3] = NCI Yeast Anticancer Drug Screen. Data for the sgs1 mgt1 strain (AID 161);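 also: 0% = growth of cultures given vehicle only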; conditions: S. cerevisiae sgs1 mgt1 strain, hits give high values
Summary of the method: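 Percent growth inhibition was derived by comparing compound-exposed mutant yeast with vehicle-exposed cultures. The strain carries alterations in DNA damage repair.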

[4] = NCI Yeast Anticancer Drug Screen. Data for the cln2 rad14 strain (AID 165);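 also: 0% = growth equal to vehicle treated cultures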; conditions: S. cerevisiae cln2 rad14 strain, hits give high values
Summary of the method: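 Yeast carrying cln2 and rad14 alterations (cell cycle control and DNA damage repair) were exposed to compounds. Growth inhibition was measured against vehicle-treated controls.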

[5] = NCI Yeast Anticancer Drug Screen. Data for the bub3 strain (AID 167); conditions: S. cerevisiae bub3 mutant strain, hits give high values
Summary of the method: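 Yeast carrying a defined mutation is treated with each compound, and growth is compared with that of vehicle-exposed cells to give inhibition.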

[6] = NCI Yeast Anticancer Drug Screen. Data for the mlh1 rad18 strain (AID 175); conditions: S. cerevisiae mlh1 rad18 strain growth inhibition, hits give high values
Summary of the method: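 Growth inhibition of the yeast strain was measured after compound exposure and expressed relative to vehicle-treated controls. The strain carries defined defects in DNA damage repair.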

[7] = at 5.0 µM (retest, dose inferred, filed as 0.5)
[8] = at 50.0 µM (retest, dose inferred, filed as 5.0)

Compound	growth inhibition [1, 7]	growth inhibition [1, 8]	growth inhibition ([1]; at 50.0 µM)	growth inhibition [2, 7]	growth inhibition [2, 8]	growth inhibition ([2]; at 50.0 µM)	growth inhibition [3, 7]	growth inhibition [3, 8]	growth inhibition ([3]; at 50.0 µM)	growth inhibition [4, 7]	growth inhibition [4, 8]	growth inhibition ([4]; at 50.0 µM)	growth inhibition [5, 7]	growth inhibition [5, 8]	growth inhibition ([5]; at 50.0 µM)	growth inhibition [6, 7]	growth inhibition [6, 8]	growth inhibition ([6]; at 50.0 µM)
Oc1cccc2cccnc12 (tested in a mixture with another compound)	-6%	2%	73.5% (active)	-5%	-6%	83.8% (active)	-4%	2%	64%	-6%	-10%	-20.8%	-5%	-4%	89.8% (active)	0%	-15%	85.5% (active)
C[CH2][Sn]([Cl])([CH2]C)[O][Sn]([CH2]C)([CH2]C)[O][Sn]([Cl])([CH2]C)[CH2]C	16%	79% (active)	76% (active)	19%	84% (active)	81% (active)	-17%	89% (active)	86.3% (active)	15%	90% (active)	82.2% (active)	12%	89% (active)	83.2% (active)	11%	77% (active)	81.4% (active)
CC(C)(C)C[CH2][Hg][Cl]	99% (active)	99% (active)	99.2% (active)	100% (active)	99% (active)	99.7% (active)	100% (active)	100% (active)	99.5% (active)	99% (active)	100% (active)	99.5% (active)	99% (active)	99% (active)	99.6% (active)	100% (active)	100% (active)	99.5% (active)
CC(=O)OCC1OC(OC(C)C)[CH]([Hg][S]Cc2ccccc2)C(OC(C)=O)C1OC(C)=O (centres undefined)	99% (active)	98% (active)	54.8%	99% (active)	99% (active)	57.9%	94% (active)	98% (active)	44.6%	37%	98% (active)	96.8% (active)	99% (active)	98% (active)	98.2% (active)	99% (active)	97% (active)	46.1%
Cc1cccc(OCC(O)CN2CC2)c1 (centres undefined)	2%	64%	87.4% (active)	4%	52%	89.8% (active)	4%	78% (active)	89.4% (active)	4%	34%	87.8% (active)	-1%	34%	87.8% (active)	2%	95% (active)	88.5% (active)
CCCCCCCCCCCC(=O)[O][Hg][c]1ccccc1	99% (active)	99% (active)	99.4% (active)	100% (active)	100% (active)	99.7% (active)	100% (active)	99% (active)	99.7% (active)	99% (active)	99% (active)	99.4% (active)	99% (active)	99% (active)	99.5% (active)	99% (active)	99% (active)	99.7% (active)
Cl[C](Cl)(Cl)[Hg][c]1ccccc1	99% (active)	99% (active)	88% (active)	100% (active)	99% (active)	93.8% (active)	100% (active)	99% (active)	92.7% (active)	99% (active)	99% (active)	91.7% (active)	99% (active)	99% (active)	91.8% (active)	99% (active)	99% (active)	91.5% (active)
CC1(C)CC(=O)C([Se]C2=C(O)CC(C)(C)CC2=O)=C(O)C1	96% (active)	99% (active)	99.6% (active)	91% (active)	99% (active)	99.8% (active)	86% (active)	99% (active)	99.8% (active)	35%	99% (active)	99.4% (active)	40%	99% (active)	99.6% (active)	94% (active)	99% (active)	99.3% (active)
CCOP(=O)(Cc1cccc2ccccc12)OCC	5%	13%	4.65%	5%	-6%	-7.95%	4%	17%	13.4%	2%	14%	2.1%	14%	2%	19.9%	17%	29%	-3.35%
CC1(C)CCC(C)(C)c2cc(Cl)c(O)cc21	4%	1%	97.8% (active)	4%	2%	99.2% (active)	4%	2%	52.5%	5%	4%	96.6% (active)	3%	9%	98.8% (active)	-1%	-4%	97.2% (active)
c1cnc2c(c1)ccc1cccnc12	58% and 14%	97% (active) and 99% (active)	99.5% (active) and 99.2% (active)	32% and 27%	99% (active)	99.2% (active) and 98.9% (active)	50% and 13%	98% (active)	98.3% (active) and 99% (active)	6% and -24%	98% (active) and 90% (active)	98% (active) and 96.2% (active)	42% and 4%	98% (active) and 99% (active)	98.8% (active) and 99% (active)	52% and 17%	97% (active) and 98% (active)	98.8% (active)
COC1OC(COC(C)=O)C(OC(C)=O)C(OC(C)=O)[CH]1[Hg][I] (centres undefined)	99% (active)	99% (active)	99.2% (active)	99% (active)	99% (active)	99.6% (active)	100% (active)	100% (active)	99.6% (active)	99% (active)	99% (active)	98.9% (active)	99% (active)	99% (active)	99.3% (active)	99% (active)	99% (active)	99.2% (active)
CCC[CH2][Sn]([Cl])([CH2]C)[O][Sn]([Cl])([CH2]C)[CH2]CCC (centres undefined)	88% (active)	98% (active)	83.5% (active)	96% (active)	99% (active)	88.2% (active)	81% (active)	97% (active)	89.6% (active)	84% (active)	97% (active)	91.2% (active)	84% (active)	97% (active)	89.2% (active)	95% (active)	98% (active)	90.2% (active)
C=CCN(CC=C)CC(C(C)=O)C(c1ccccc1)c1c(O)c2ccccc2oc1=O (centres undefined)	32%	32%	85.3% (active)	28%	28%	74.2% (active)	23%	23%	84.2% (active)	13%	13%	81.2% (active)	27%	27%	78.8% (active)	32%	32%	80.2% (active)
CCCCCCCC/C=C\CCCCCCCCN1CC(C(=O)[O][Pb]([CH2]C)([CH2]C)[CH2]C)CC1=O (centres undefined)	7%	77% (active)	30.1%	5%	80% (active)	28.8%	10%	79% (active)	65.9%	5%	66%	9.45%	4%	82% (active)	23.3%	1%	72% (active)	65.7%
COC(=O)C(CCCN=C(N)N[N+](=O)[O-])NC(=O)c1ccc2c(c1O)C(=O)c1ccccc1C2=O (centres undefined)	8%	15%	71.6% (active)	4%	11%	28.7%	6%	18%	68.6%	-4%	3%	47.9%	2%	5%	14.5%	5%	20%	66.2%
COC(=O)C(C)(C)[n+]1c(C)cc(C)cc1C	-13%	-6%	-5.45%	-5%	-35%	-3%	-17%	-14%	-3.1%	-10%	-8%	-7.1%	1%	8%	-6.5%	-1%	5%	5.9%
C=CCC[CH2][Sn]([c]1ccccc1)([c]1ccccc1)[c]1ccccc1	98% (active)	93% (active)	99.5% (active)	99% (active)	98% (active)	99.5% (active)	99% (active)	98% (active)	99.4% (active)	98% (active)	96% (active)	98.2% (active)	97% (active)	97% (active)	99% (active)	99% (active)	97% (active)	99.4% (active)
